What was measured:
Format in all cases: functional
Plasmodium falciparum [1] = experiment: GSK_TCMDC: Inhibition of Plasmodium falciparum 3D7 in whole red blood cells, using parasite LDH activity as an index of growth. Test compounds present at 2uM
Plasmodium falciparum [2] = experiment: GSK_TCMDC: Inhibition of Plasmodium falciparum Dd2 in whole red blood cells, using parasite LDH activity as an index of growth. Test compounds present at 2uM
HepG2 = experiment: GSK_TCMDC: Percent inhibition of human HepG2 cell line. Test compounds present at 10uM.

Row | Structure (SMILES) | Inhibition (Plasmodium falciparum [1]) | Inhibition (Plasmodium falciparum [2]) | Inhibition (HepG2)
1 | CNCCNCc1ccc(-c2ccc(-c3nc4cc(C(F)(F)F)ccc4[nH]3)cc2)cc1.O=C(O)C(F)(F)F | 99% | 92% | 28%
2 | COc1ccc(C(=O)CCC(=O)N(CCC2CCCN2C)Cc2ccc(-c3ccc(CNCCc4ccc(S(C)(=O)=O)cc4)cn3)cc2)cc1F.O=C(O)C(F)(F)F (stereo not drawn) | 93% | 45% | 13%
3 | CC(C)c1ccc(NC(=O)c2cccc(CN3CCCN(Cc4cccc(C#N)c4)CC3)c2)cc1.O=C(O)C(F)(F)F | 93% | 15% | 48%
4 | O=C(Nc1ccc(Cl)cc1)Nc1ccc(-c2csc(-c3nc4ccccc4[nH]3)c2)cc1 | 90% | 40% | 59%
5 | O=C(Nc1cc(Cl)cc(Cl)c1)c1cc(Cl)c(=O)n(Cc2cccc(Cl)c2)c1 | 100% | 62% | 8%
6 | CN1CCCC(CN2CCN(Cc3cccc(-c4cccc(-c5nc6ccccc6[nH]5)c4)c3)CC2)C1.O=C(O)C(F)(F)F (stereo not drawn) | 100% | 99% | 45%
7 | COc1ccc(CNc2nccc3ccc(-c4ccc(N)nc4)cc23)cc1.O=C(O)C(F)(F)F | 93% | 49% | 7%
8 | COc1ccccc1-c1nc2nc(N)nc(N)c2nc1-c1ccccc1OC | 84% | 1% | 27%
9 | CC(C)CCN1CCCN(Cc2cccc(C(=O)Nc3ccc(C(C)(C)C)cc3)c2)CC1.O=C(O)C(F)(F)F | 85% | 1% | 33%
10 | O=C(Nc1cccc(-c2nn3ncccc3c2-c2ccnc(Nc3cccc(C(F)(F)F)c3)n2)c1)c1c(F)cccc1F | 97% | 68% | 49%
11 | Cc1cccc2nc(-c3cccc(-c4cccc(NC(=O)Nc5ccccc5)c4)c3)[nH]c12 | 100% | 64% | 8%
12 | COc1cc2c(cc1C(F)(F)F)N(C(=O)Nc1cc(Br)cc(-c3cccnc3)c1)CC2 | 96% | 34% | 8%
13 | N=C(N)Nc1nc(-c2cccc(NC(=O)Cc3ccccc3)c2)cs1 | 99% | 9% | 1%
14 | COc1ccc2nc(N(CCCn3ccnc3)C(=O)C=Cc3cccs3)sc2c1.Cl | 92% | 26% | 8%
15 | O=C(O)C(F)(F)F.O=S(=O)(NCCN1CCCC1)c1ccc(-c2ccc(CNC3Cc4ccccc4C3)cc2)cc1F | 100% | 75% | 33%
16 | CCc1c(CCNC/C=C/C=C/CNCCc2ccc(OC)c(OC)c2CC)ccc(OC)c1OC.Cl | 100% | 99% | 75%
17 | O=C(O)C(F)(F)F.O=S(=O)(NCCN1CCCC1)c1ccc(-c2ccc(CNCc3ccc(F)cc3)cc2)s1 | 100% | 44% | 42%
18 | COc1cc(CNC[C@@H](O)[C@H](Cc2ccccc2)NC(=O)c2cc(C3CCCC3)cc(N3CCCS3(=O)=O)c2)cc(OC)c1.Cl | 95% | 94% | 31%
19 | Fc1ccc2cc(C=Cc3ccncc3)[nH]c2c1 | 100% | 89% | 0%
20 | CCN1CCC(N(Cc2ccc(-c3ccc(C(F)(F)F)cc3)cc2)C(=O)Cn2c(CCc3cccc(F)c3F)cc(=O)c3c2CCC3)CC1.O=C(O)C(O)C(O)C(=O)O | 89% | 85% | 49%
21 | Cc1ccc(Cn2cnc3cc(C(=O)Nc4ccc(-c5cccc(CN(C)C)c5)cc4)ccc3c2=O)o1 | 99% | 39% | 22%

Row | Structure (SMILES) | Inhibition (Plasmodium falciparum [1]) | Inhibition (Plasmodium falciparum [2]) | Inhibition (HepG2)
22 | O=C(Nc1cccc(CN2CCCN(CC3CCCCC3)CC2)c1)c1ccc(Cl)c(Cl)c1.O=C(O)C(F)(F)F | 91% | 15% | 39%
23 | Cc1cc(C)c2ncc(C(=O)O)c(O)c2c1 | 93% | 60% | 0%
24 | CC(=O)c1ccc2cc(C(=O)NC3CCC(CCN4CCc5ccc(-c6noc(C)n6)cc5CC4)CC3)[nH]c2c1.Cl (stereo not drawn) | 81% | 45% | 28%
25 | CC(C)(C)CCN1CCC(NC(=O)c2ccc(-c3cccc(C(F)(F)F)c3)s2)CC1.O=C(O)C(F)(F)F | 93% | 88% | 95%
26 | O=c1cc(NCCCNCc2cccc(OC(F)(F)F)c2)[nH]c2ccccc12 | 97% | 72% | 0%
27 | Cc1nc(-c2nc(NCCc3cnccn3)ncc2-c2ccsc2)sc1C | 98% | 40% | 0%
28 | Cn1cnc2nc(NCCc3ccccc3)nc(NCc3cccc4ccccc34)c21 | 95% | 98% | 16%
29 | COc1ccc(NC(=O)/C=C/c2ccccc2Cl)cc1OCCN1CCC(NCc2ccccc2)CC1 | 100% | 100% | 28%
30 | COc1ccccc1CN1CCC(CNC(=O)c2cc(-c3ccc(N(C)C)cc3)cs2)C1.O=C(O)C(F)(F)F (stereo not drawn) | 82% | 16% | 17%
31 | COc1cc(CNC[C@@H](O)[C@H](Cc2ccccc2)NC(=O)c2cc(OC(C)C)cc(N3CCCCS3(=O)=O)c2)cc(OC)c1.Cl | 100% | 94% | 7%
32 | O=[N+]([O-])c1ccc(C=NNc2nc(Nc3ccccc3)nc(Nc3ccccc3)n2)o1 | 94% | 61% | 5%
33 | O=S(=O)(c1c(Cl)cc(Cl)cc1Cl)N1CCCCC(c2ccc(F)c(F)c2)=N1 | 87% | 65% | 5%
34 | O=C(Nc1ccc(N2CCN(C(=O)/C=C/c3ccccc3)CC2)c(Cl)c1)c1ccc([N+](=O)[O-])o1 | 97% | 90% | 98%
35 | Cc1cnc(C(=O)Nc2cccc(-c3csc(-c4nc5ccccc5[nH]4)c3)c2)cn1 | 98% | 80% | 31%
36 | COCCOc1nc(N)nc2ncc(Cc3cc(OC)ccc3OC)c(C)c12 | 96% | 0% | 61%
37 | CCN(CC)Cc1cc(NC(=O)c2ccccc2O)ccc1Oc1ccc(Cl)cc1.Cl | 98% | 88% | 32%
38 | CCCN(CCC)S(=O)(=O)c1ccc(C(=O)Nc2nc3ccc(-c4cc(=O)[nH]c(Nc5ccccc5Cl)n4)cc3[nH]2)cc1 | 100% | 98% | 1%
39 | CCOc1cc(C(C)C)ccc1C1CCN(CCCCNC(=O)c2ccc(NC(=O)c3ccc(Cl)cc3)cc2)CC1 | 100% | 98% | 32%
40 | COc1ccc(-c2nc(NC(=O)CS(=O)(=O)c3ccc(F)cc3)sc2C)cc1 | 100% | 99% | 20%
41 | Cc1c(C(=O)C2CC2CN2CCC(N3CCCCC3)CC2)sc2ccccc12 (stereo not drawn) | 94% | 19% | 35%
42 | O=C(CCC1CCCC1)N(Cc1ccc(-c2ccc(CNCCc3ccccn3)cc2)cc1)CC1CCCCN1.O=C(O)C(F)(F)F (stereo not drawn) | 95% | 69% | 32%

Row | Structure (SMILES) | Inhibition (Plasmodium falciparum [1]) | Inhibition (Plasmodium falciparum [2]) | Inhibition (HepG2)
43 | Cl.Oc1cccc(Nc2ccnc3cc(-c4cc5ccccc5o4)ccc23)c1 | 100% | 71% | 9%
44 | Cl.O=C(Nc1ccc(C2=NC3CCCCC3N2)cc1)Nc1ccc(C2=NC3CCCCC3N2)cc1 (stereo not drawn) | 88% | 76% | 7%
45 | CC(C)c1cc(Oc2c(I)cc(CCCc3ncc[nH]3)cc2I)ccc1O.Cl | 88% | 1% | 28%
46 | CCOC(=O)C1=C(C)NC2=C(C(=O)CCC2)C1c1cn(Cc2ccc(Cl)cc2Cl)nc1-c1ccccc1 (stereo not drawn) | 100% | 96% | 0%
47 | N#CCOc1c(C2CCN(CCCCNC(=O)c3ccc(-c4ccc(C(F)(F)F)cc4)cc3)CC2)ccc2c1CCCC2 | 97% | 48% | 59%
48 | C[C@@H](NC(=O)c1nn(-c2ccc(Cl)cc2)c(=O)c2ccccc12)C(C)(C)C | 95% | 20% | 7%
49 | COc1ccc2[nH]c(C)cc(=NN=Cc3ccccc3F)c2c1 | 100% | 100% | 3%
50 | N=C(N)NN=Cc1c[nH]c2ccc(-c3ccccc3)cc12.O=C(O)/C=C\C(=O)O | 84% | 61% | 15%
51 | CC(C)CNCc1cccc(-c2ccccc2CNC2CCN(Cc3ccccc3)CC2)c1.O=C(O)C(F)(F)F | 100% | 39% | 25%
52 | COc1cccc(CN2CCCC(OC(c3ccc(F)cc3)c3ccc(F)cc3)C2)c1O (stereo not drawn) | 95% | 95% | 8%
53 | COc1cc(Cc2cnc(N)nc2N)cc(OCCCCC2SC(=O)NC2=O)c1Br (stereo not drawn) | 94% | 0% | 15%
54 | O=C(Nc1cc(C(F)(F)F)ccc1N1CCOCC1)C(Cl)(Cl)Cl | 100% | 100% | 0%
55 | CCCN1CCN(CCCNc2c3ccccc3nc3ccccc23)CC1.Cl | 99% | 0% | 36%
56 | CS(=O)(=O)O.CSc1ccc2ccccc2c1CNCCCCCCNCc1c(SC)ccc2ccccc12 | 99% | 74% | 83%
57 | Cn1cccc1CCNCc1ccc(-c2cccc(-c3nc4ccccc4[nH]3)c2)cc1.O=C(O)C(F)(F)F | 88% | 66% | 1%
58 | CC(=O)CCc1ccc(OCCN(Cc2ccccc2C(F)(F)F)c2ccc(C#N)c(C(F)(F)F)c2)cc1 | 100% | 87% | 14%
59 | CCC(CC(C)C(=O)O)=C(c1ccccc1)c1ccccc1 (stereo not drawn) | 98% | 1% | 12%
60 | Cl.c1ccc(Oc2ccc(Nc3nncc4ccccc34)cc2)cc1 | 86% | 82% | 20%
61 | C#CCOc1ccccc1CN1CCC(N2CCc3cc(NC(=O)c4cc(C)on4)ccc32)C1 (stereo not drawn) | 95% | 94% | 16%

— ChEMBL document CHEMBL1157539, “Thousands of chemical starting points for antimalarial lead identification” (Nature, 2010)
